# The supplement of paper PMC12282887
# ± gives the standard deviation of the averaged measurements.
# Legend:
# Assay in all cases: promoter activity interaction Z-score (Lux/OD deviation from empty-vector control); higher = stronger promoter induction by the compound
# [1] = test system: E. coli BW25113 acrABp lux reporter
# In short: (§1)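 Four 1:2 dilutions of each compound were tested in biological duplicates on E. coli BW25113 carrying low-copy luxCDABE promoter reporters, either wild type or deleted for one of three genes. Cultures of 40 µl LB Lennox in 384-well plates were kept at 37°C and read for OD600 and luminescence every 30 min for 12 h. Integration windows were 0–8 h for wild type and 1–9 h for deletion strains, and wells under 10% of the median growth value were discarded. The score is a Z-transformed residual of growth-normalised luminescence relative to a control fit.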
# [2] = test system: E. coli BW25113 marRABp lux reporter
# In short: as §1
# [3] = test system: E. coli BW25113 micFp lux reporter
# In short: as §1
# [4] = test system: E. coli BW25113 ompFp lux reporter
# In short: as §1
# [5] = test system: E. coli BW25113 robp lux reporter
# In short: as §1
# [6] = test system: E. coli BW25113 soxSp lux reporter
# In short: as §1
# [7] = test system: E. coli BW25113 tolCp lux reporter
# In short: as §1
# [8] = 1.7 µg/ml, genetic background: wild type
# [9] = 1.7 µg/ml, genetic background: ΔmarA
# [10] = 1.7 µg/ml, genetic background: Δrob
# [11] = 1.7 µg/ml, genetic background: ΔsoxS
# [12] = 3.5 µg/ml, genetic background: wild type
# [13] = 3.5 µg/ml, genetic background: ΔmarA
# [14] = 3.5 µg/ml, genetic background: Δrob
# [15] = 3.5 µg/ml, genetic background: ΔsoxS
# [16] = 6.9 µg/ml, genetic background: wild type
# [17] = 6.9 µg/ml, genetic background: ΔmarA
# [18] = 6.9 µg/ml, genetic background: Δrob
# [19] = 6.9 µg/ml, genetic background: ΔsoxS
# [20] = 13.9 µg/ml, genetic background: wild type
# [21] = 13.9 µg/ml, genetic background: ΔmarA
# [22] = 13.9 µg/ml, genetic background: Δrob
# [23] = 13.9 µg/ml, genetic background: ΔsoxS
smiles,measurement,setting,value
NC(=O)c1cc[n+](CC2=C(C(=O)[O-])N3C(=O)[C@@H](NC(=O)[C@@H](c4ccccc4)S(=O)(=O)O)[C@H]3SC2)cc1 [Cefsulodin],promoter activity interaction Z-score,[1]; [8],0.269 ± 0.15
same,promoter activity interaction Z-score,[1]; [9],0.601 ± 0.24
same,promoter activity interaction Z-score,[1]; [10],-0.158 ± 0.15
same,promoter activity interaction Z-score,[1]; [11],-0.315 ± 0.077
same,promoter activity interaction Z-score,[1]; [12],0.0267 ± 0.076
same,promoter activity interaction Z-score,[1]; [13],0.343 ± 0.28
same,promoter activity interaction Z-score,[1]; [14],0.17 ± 0.29
same,promoter activity interaction Z-score,[1]; [15],-0.28 ± 0.31
same,promoter activity interaction Z-score,[1]; [16],0.306 ± 0.13
same,promoter activity interaction Z-score,[1]; [17],-0.189 ± 0.29
same,promoter activity interaction Z-score,[1]; [18],-0.455 ± 0.052
same,promoter activity interaction Z-score,[1]; [19],-0.399 ± 0.055
same,promoter activity interaction Z-score,[1]; [20],0.379 ± 0.28
same,promoter activity interaction Z-score,[1]; [21],-0.532 ± 0.81
same,promoter activity interaction Z-score,[1]; [22],0.198 ± 0.17
same,promoter activity interaction Z-score,[1]; [23],0.0814 ± 0.14
same,promoter activity interaction Z-score,[2]; [8],0.0888 ± 0.07
same,promoter activity interaction Z-score,[2]; [9],-0.156 ± 0.32
same,promoter activity interaction Z-score,[2]; [10],-0.151 ± 0.05
same,promoter activity interaction Z-score,[2]; [11],-0.273 ± 0.013
same,promoter activity interaction Z-score,[2]; [12],0.026 ± 0.046
same,promoter activity interaction Z-score,[2]; [13],-0.154 ± 0.15
same,promoter activity interaction Z-score,[2]; [14],-0.188 ± 0.075
same,promoter activity interaction Z-score,[2]; [15],-0.12 ± 0.063
same,promoter activity interaction Z-score,[2]; [16],-0.199 ± 0.15
same,promoter activity interaction Z-score,[2]; [17],-0.257 ± 0.49
same,promoter activity interaction Z-score,[2]; [18],-0.271 ± 0.049
same,promoter activity interaction Z-score,[2]; [19],-0.324 ± 0.025
same,promoter activity interaction Z-score,[2]; [20],1.24 ± 1.6
same,promoter activity interaction Z-score,[2]; [21],0.729 ± 0.25
same,promoter activity interaction Z-score,[2]; [22],0.241 ± 0.029
same,promoter activity interaction Z-score,[2]; [23],0.341 ± 0.012
same,promoter activity interaction Z-score,[3]; [8],0.14 ± 0.014
same,promoter activity interaction Z-score,[3]; [9],-0.0463 ± 0.21
same,promoter activity interaction Z-score,[3]; [10],0.0953 ± 0.35
same,promoter activity interaction Z-score,[3]; [11],-0.338 ± 0.047
same,promoter activity interaction Z-score,[3]; [12],0.0738 ± 0.052
same,promoter activity interaction Z-score,[3]; [13],-0.0526 ± 0.14
same,promoter activity interaction Z-score,[3]; [14],-0.0549 ± 0.0043
same,promoter activity interaction Z-score,[3]; [15],-0.224 ± 0.027
same,promoter activity interaction Z-score,[3]; [16],0.373 ± 0.2
same,promoter activity interaction Z-score,[3]; [17],-0.161 ± 0.17
same,promoter activity interaction Z-score,[3]; [18],0.046 ± 0.26
same,promoter activity interaction Z-score,[3]; [19],-0.32 ± 0.14
same,promoter activity interaction Z-score,[3]; [20],0.27 ± 0.18
same,promoter activity interaction Z-score,[3]; [21],-0.237 ± 0.007
same,promoter activity interaction Z-score,[3]; [22],-0.0142 ± 0.099
same,promoter activity interaction Z-score,[3]; [23],-0.324 ± 0.022
same,promoter activity interaction Z-score,[4]; [8],0.0922 ± 0.034
same,promoter activity interaction Z-score,[4]; [9],-0.437 ± 0.1
same,promoter activity interaction Z-score,[4]; [10],0.00718 ± 0.63
same,promoter activity interaction Z-score,[4]; [11],-0.453 ± 0.23
same,promoter activity interaction Z-score,[4]; [12],0.101 ± 0.094
same,promoter activity interaction Z-score,[4]; [13],0.0789 ± 0.37
same,promoter activity interaction Z-score,[4]; [14],-0.19 ± 0.099
same,promoter activity interaction Z-score,[4]; [15],-0.294 ± 0.097
same,promoter activity interaction Z-score,[4]; [16],0.254 ± 0.0045
same,promoter activity interaction Z-score,[4]; [17],-0.42 ± 0.15
same,promoter activity interaction Z-score,[4]; [18],-0.561 ± 0.17
same,promoter activity interaction Z-score,[4]; [19],-0.258 ± 0.67
same,promoter activity interaction Z-score,[4]; [20],2.4 ± 0.66
same,promoter activity interaction Z-score,[4]; [21],1.43 ± 0.62
same,promoter activity interaction Z-score,[4]; [22],1.29 ± 0.045
same,promoter activity interaction Z-score,[4]; [23],0.329 ± 1.2
same,promoter activity interaction Z-score,[5]; [8],0.353 ± 0.3
same,promoter activity interaction Z-score,[5]; [9],-0.684 ± 0.45
same,promoter activity interaction Z-score,[5]; [10],-0.402 ± 0.66
same,promoter activity interaction Z-score,[5]; [11],-0.564 ± 0.41
same,promoter activity interaction Z-score,[5]; [12],0.22 ± 0.28
same,promoter activity interaction Z-score,[5]; [13],-0.459 ± 0.031
same,promoter activity interaction Z-score,[5]; [14],-0.153 ± 0.28
same,promoter activity interaction Z-score,[5]; [15],-0.0266 ± 0.11
same,promoter activity interaction Z-score,[5]; [16],0.775 ± 0.033
same,promoter activity interaction Z-score,[5]; [17],-1.06 ± 0.66
same,promoter activity interaction Z-score,[5]; [18],-0.421 ± 0.63
same,promoter activity interaction Z-score,[5]; [19],-0.255 ± 0.017
same,promoter activity interaction Z-score,[5]; [20],-0.0503 ± 0.35
same,promoter activity interaction Z-score,[5]; [21],-0.32 ± 0.51
same,promoter activity interaction Z-score,[5]; [22],-0.936 ± 0.25
same,promoter activity interaction Z-score,[5]; [23],-1.59 ± 0.21
same,promoter activity interaction Z-score,[6]; [8],0.243 ± 0.14
same,promoter activity interaction Z-score,[6]; [9],0.0161 ± 0.021
same,promoter activity interaction Z-score,[6]; [10],0.337 ± 0.44
same,promoter activity interaction Z-score,[6]; [11],-0.145 ± 0.16
same,promoter activity interaction Z-score,[6]; [12],0.223 ± 0.013
same,promoter activity interaction Z-score,[6]; [13],0.0152 ± 0.069
same,promoter activity interaction Z-score,[6]; [14],0.186 ± 0.38
same,promoter activity interaction Z-score,[6]; [15],0.0422 ± 0.085
same,promoter activity interaction Z-score,[6]; [16],0.195 ± 0.0077
same,promoter activity interaction Z-score,[6]; [17],-0.0335 ± 0.17
same,promoter activity interaction Z-score,[6]; [18],0.0477 ± 0.44
same,promoter activity interaction Z-score,[6]; [19],-0.0923 ± 0.35
same,promoter activity interaction Z-score,[6]; [20],0.167 ± 0.16
same,promoter activity interaction Z-score,[6]; [21],-0.302 ± 0.11
same,promoter activity interaction Z-score,[6]; [22],-0.117 ± 0.011
same,promoter activity interaction Z-score,[6]; [23],-0.0117 ± 0.15
same,promoter activity interaction Z-score,[7]; [8],0.715 ± 0.94
same,promoter activity interaction Z-score,[7]; [9],-0.256 ± 0.052
same,promoter activity interaction Z-score,[7]; [10],0.191 ± 0.14
same,promoter activity interaction Z-score,[7]; [11],-1.1 ± 0.63
same,promoter activity interaction Z-score,[7]; [12],-0.195 ± 0.71
same,promoter activity interaction Z-score,[7]; [13],-0.0142 ± 0.11
same,promoter activity interaction Z-score,[7]; [14],0.0051 ± 0.65
same,promoter activity interaction Z-score,[7]; [15],-0.229 ± 0.0049
same,promoter activity interaction Z-score,[7]; [16],0.976 ± 0.34
same,promoter activity interaction Z-score,[7]; [17],-0.562 ± 0.45
same,promoter activity interaction Z-score,[7]; [18],-0.0786 ± 0.68
same,promoter activity interaction Z-score,[7]; [19],-0.444 ± 0.1
same,promoter activity interaction Z-score,[7]; [20],-0.259 ± 0.34
same,promoter activity interaction Z-score,[7]; [21],-0.283 ± 0.28
same,promoter activity interaction Z-score,[7]; [22],-0.0472 ± 0.28
same,promoter activity interaction Z-score,[7]; [23],-0.088 ± 0.34
